HSP90 refold inh: inhibitors of HSP90 luciferase refolding in rabbit reticulocyte lysate. actives 0.91% (n = 290,000). luciferase refolding luminescence, 3 h. AID 1789. inhibition, % at 5.6 µM;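 active = inhibition above the screen-wide mean plus 3 SD, computed separately per campaign, cut at about 16% in these data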;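 note: 0% = DMSO wells and 100% = 60 µM geldanamycin wells; inhibitors lower the luminescence because luciferase stays unfolded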
LGR2 antag: blocks bursicon-induced cAMP signaling via Drosophila LGR2. inhibition, % at 9.99 µM. HEK293 LGR2, CRE-luciferase, bursicon-stimulated, 4 h. actives 0.35% (n = 380,000);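 active = drop in luminescence signal, shown as inhibition above about 50% in the replicate tests, limit read from the data, passing the limit was not always enough; inconclusive = probably only some replicates passing the limit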;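 note: agonist challenge used bursicon conditioned medium at about half maximal strength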
TWEAK-Fn14 inh: TWEAK-Fn14 signaling inhibition; TWEAK-stimulated Fn14 reporter cells, luciferase luminescence, 8 h; inhibition, % at 10 µM; actives 2% (n = 360,000); in the data active = inhibition above about 50%
TROY signal inh: inhibitors of TROY-dependent NF-kB signaling | Q293 LMP1-TROYcd NF-kB luciferase reporter, 4 h | inhibition, % at 10 µM | actives 0.98% (n = 360,000) | AID 1347056;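 active = compounds whose plate-normalised and pattern-corrected inhibition of the luciferase reporter signal at the single screening dose is 50% or more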
Starred values were filed as active, the others as inactive; ? = inconclusive; . = not tested or not shown; ! = not confirmed by another sample. Only some compounds are listed: those with a hit (about 2.2% of all), similar ones and a draw of the others.

SMILES | HSP90 refold inh | LGR2 antag | TWEAK-Fn14 inh | TROY signal inh
O=C(Nc1ccccc1)C1=C(c2ccccc2)S(=O)(=O)CCS1(=O)=O | 1 | 100* | 88* | 87*
CC(Nc1ncnc2sccc12)c1ccccc1 (stereo not given) | 2 | -5 | 54* | 32
COC(=O)/C(=C/c1cccnc1)NC(=O)c1ccccc1 | 4 | 4 | 6 | -6
CC(=O)OCC(=O)Nc1ccc([N+](=O)[O-])cc1Cl | -2 | -8 | -2 | 17
c1ccc(-c2noc(-c3ccc4c(c3)OCO4)n2)nc1 | 41* | . | 101* | 85*
CNC[C@H]1Oc2ccc(NS(=O)(=O)c3c(C)noc3C)cc2CC(=O)N([C@H](C)CO)C[C@@H]1C | . | 15 | . | .
COc1cccc2c1OC1(C)CC2NC(=O)N1c1cccc(C(=O)Nc2ccc3c(c2)OCCO3)c1 (stereo not given) | 2 | -19 | 83* | 31
COc1cccc(C(=O)N2C[C@H]3[C@@H](c4ccccc42)[C@@H](CO)N3C(C)=O)c1 | . | 14 | . | .
CO[C@@H]1CN(C)C(=O)c2ccc(NC(=O)C3CC3)cc2OC[C@H](C)N(C(=O)NC(C)C)C[C@H]1C | . | -9 | . | .
COc1ccc(CN(Cc2cc3cc(OC)c(OC)cc3[nH]c2=O)C(=O)NC2CCCCC2)cc1 | -1 | . | 9 | 25
N#Cc1cccc(-c2ccc(C3[C@@H]4CN(C(=O)C5CC5)C[C@H]3N4)cc2)c1 (stereo not given in full) | . | 89*! | . | .
CCCNC(=O)Nc1ccc2c(c1)C(=O)N(C)C[C@@H](OC)[C@H](C)CN(S(C)(=O)=O)[C@H](C)CO2 | . | 12 | . | .
CC(=O)N1CCN(c2ccc(NC(=O)c3ccc(C(C)(C)C)cc3)cc2)CC1 | 1 | -11 | 20 | 52*
Cc1cc(NC(=O)CCCSc2nc(-c3ccco3)cc(C(F)(F)F)n2)n(-c2ccccc2)n1 | 4 | . | 62* | .
CN(C)/C=N/C1=C(C#N)C(c2ccc(Br)cc2)c2ccc3ccccc3c2O1 (stereo not given) | 17* | -7 | 33 | -12
C[C@@H]1CN([C@H](C)CO)C(=O)Cc2cc(NC(=O)Nc3ccc(F)cc3)ccc2O[C@@H]1CN(C)Cc1ccc(Cl)c(Cl)c1 | . | -15 | . | .
COc1cccc(C(C(=O)NC2CCCC2)N(Cc2ccccc2OC)C(=O)c2ccco2)c1 (stereo not given) | -2 | . | 74* | .
CCCN1C[C@H](C)[C@H](OC)CN(C)C(=O)c2cc(NC(=O)COC)ccc2OC[C@H]1C | . | -24 | . | .
CCOC(=O)c1ccc(NC(=O)C2CCCN(S(=O)(=O)c3ccc(F)cc3)C2)cc1 (stereo not given) | -1 | . | 58* | 45
Fc1ccc(Nc2nc(N3CCOCC3)c3ccccc3n2)cc1 | . | . | 10 | 12
CNC(=O)COC(=O)c1ccccc1C(=O)c1ccc(Cl)c([N+](=O)[O-])c1 | -2 | 102* | 101* | 74*
O=C(Nc1ccc(F)cc1)N[C@@H]1CC[C@@H](CCNC(=O)c2ccccc2F)O[C@H]1CO | . | 17 | . | .
O=C(CSc1n[nH]c(=O)[nH]c1=O)NC1CCCCC1 | 17* | -20 | -8 | -18
O=C(Nc1ccc(N2CCCCC2)c(Cl)c1)c1cccnc1 | 0 | . | -111 | -66
COCCNC(=O)C(=O)NCCN1CCOCC1 | -1 | . | 21 | .
SMILES | HSP90 refold inh | LGR2 antag | TWEAK-Fn14 inh | TROY signal inh
C[C@@H]1CN([C@@H](C)CO)C(=O)c2cc(NS(=O)(=O)c3cccs3)ccc2O[C@@H](C)CCCCO[C@H]1CN(C)Cc1ccccc1 | . | -15 | . | .
COc1ccccc1C#Cc1cnc2c(c1)C(=O)N([C@H](C)CO)C[C@H](C)[C@@H](CN(C)C(C)=O)O2 | . | -7 | . | .
O=C(NCc1ccco1)/C(=C/c1ccco1)NC(=O)c1ccco1 | 1 | 20 | 21 | 11
C[C@@H]1CN([C@@H](C)CO)S(=O)(=O)c2ccc(-c3ccccc3)cc2O[C@H]1CN(C)C(=O)C1CC1 | . | 8 | . | .
C/C(Cl)=C\Cn1c(NCCc2ccccc2)nc2c1c(=O)n(C)c(=O)n2C | 1 | 17 | 54* | 50*
O=C(C[C@H]1CC[C@H](NC(=O)CC2CC2)[C@@H](CO)O1)NCc1ccccc1 | . | 3 | . | .
O=S1(=O)C=C(Sc2nc3cc(Cl)ccc3o2)c2ccccc21 | -3 | . | 64* | 28
C[C@H](CO)N1C[C@H](C)[C@H](CN(C)Cc2ccc(Cl)c(Cl)c2)Oc2ccc(NC(=O)Nc3ccc(C(F)(F)F)cc3)cc2CC1=O | . | 5 | . | .
C[C@H]1CN([C@@H](C)CO)C(=O)Cc2cc(NC(=O)CCCCCC(=O)Nc3ccccc3N)ccc2O[C@@H]1CN(C)S(=O)(=O)c1cccs1 | . | 1 | . | .
O=C(COC(=O)C1CC(=O)N(c2ccc3c(c2)OCCO3)C1)Nc1ccc2c(c1)CCC2 (stereo not given) | 2 | -1 | 65* | 10
COc1ccc2c(c1)c(CC(=O)NCc1cc([N+](=O)[O-])ccc1O)c(C)n2C(=O)c1ccc(Cl)cc1 | 3 | 3 | 43 | 62*

Bioassay records from PubChem.
